Experiment [1] concerns the target Protein translocase subunit SecA (Escherichia coli (strain K12)) (UniProt P10408). In words: Assay to Identify E. coli SecA ATPase Inhibitors. The experiment is classed as functional. Details: scale not given: direction of the effect not stated beside the values. The conditions noted are these: 30 µM.
Experiment [2] has as its target T1, Ubiquitin-activating enzyme e1, putative (Leishmania donovani (strain BPK282A1)) (UniProt E9BSI1).
T1 sequence (whole entry): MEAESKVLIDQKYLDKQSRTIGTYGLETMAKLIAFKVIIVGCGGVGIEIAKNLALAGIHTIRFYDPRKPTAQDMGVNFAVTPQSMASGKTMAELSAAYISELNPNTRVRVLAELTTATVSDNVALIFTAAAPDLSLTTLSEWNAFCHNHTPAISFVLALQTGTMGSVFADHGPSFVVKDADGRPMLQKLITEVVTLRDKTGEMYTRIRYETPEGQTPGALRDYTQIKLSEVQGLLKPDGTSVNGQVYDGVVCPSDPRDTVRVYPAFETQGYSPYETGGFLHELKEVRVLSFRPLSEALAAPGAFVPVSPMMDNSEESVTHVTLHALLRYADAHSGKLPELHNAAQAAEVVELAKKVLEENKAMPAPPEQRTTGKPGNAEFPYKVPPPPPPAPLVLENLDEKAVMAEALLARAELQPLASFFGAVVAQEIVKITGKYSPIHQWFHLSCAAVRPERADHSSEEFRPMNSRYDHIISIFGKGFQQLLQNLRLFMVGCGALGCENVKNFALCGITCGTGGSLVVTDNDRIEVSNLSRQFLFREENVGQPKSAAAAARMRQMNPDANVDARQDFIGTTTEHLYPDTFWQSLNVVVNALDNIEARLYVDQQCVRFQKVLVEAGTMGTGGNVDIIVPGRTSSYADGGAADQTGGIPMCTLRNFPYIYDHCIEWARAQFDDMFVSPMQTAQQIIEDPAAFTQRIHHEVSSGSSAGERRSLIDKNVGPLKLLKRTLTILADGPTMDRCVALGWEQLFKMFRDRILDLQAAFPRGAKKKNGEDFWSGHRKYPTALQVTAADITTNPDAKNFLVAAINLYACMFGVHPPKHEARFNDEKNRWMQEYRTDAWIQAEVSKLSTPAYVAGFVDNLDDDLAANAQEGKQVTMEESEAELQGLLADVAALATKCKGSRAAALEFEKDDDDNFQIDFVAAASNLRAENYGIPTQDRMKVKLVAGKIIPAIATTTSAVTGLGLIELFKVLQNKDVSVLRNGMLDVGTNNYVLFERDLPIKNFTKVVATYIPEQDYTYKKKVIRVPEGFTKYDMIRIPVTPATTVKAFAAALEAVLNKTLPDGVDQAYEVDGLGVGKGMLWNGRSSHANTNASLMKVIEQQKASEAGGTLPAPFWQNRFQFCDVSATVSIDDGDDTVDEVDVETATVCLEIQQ
The experiment in a line: Leishmania donovani Ubiquitin Activating Enzyme (LdE1). The class given is functional. Details: scale not given: direction of the effect not stated beside the values. The conditions noted are these: 30 µM.

Experiment [3] concerns the target AMP-activated protein kinase, AMPK (Homo sapiens) (UniProt P54646+O43741+P54619+Q9UGJ0+Q9Y478+Q13131+Q9UGI9). The experiment in a line: AMP-dependent Kinase enzyme assay. An in vitro enzyme assay that detects ADP turnover that is directly proportional to AMPK activity. This uses naive AMPK that is activated during the assay with MK-8722. The class given is functional. Details: scale not given: direction of the effect not stated beside the values. Particulars: 30 µM.

The target in experiment [4] is Sialic acid-binding Ig-like lectin 9 (Homo sapiens) (UniProt Q9Y336). The experiment in a line: Hs-Siglec9 ALPHAscreen SOP 20170721. Details: scale not given: direction of the effect not stated beside the values. The conditions noted are these: 10 µM. (In general: Alpha assays give light when donor and acceptor beads are brought close together.)
In experiment [5] the test system is Trypanosoma cruzi. The experiment in a line: Trypanosoma cruzi phosphomannomutase and mannose-1-phosphate guanylyltransferase assay. Particulars: 10 µM. The experiment is classed as functional. Details: scale not given: direction of the effect not stated beside the values.
In experiment [6] the target is T2, Arginase-2, mitochondrial (Homo sapiens) (UniProt P78540).
T2 sequence (whole entry): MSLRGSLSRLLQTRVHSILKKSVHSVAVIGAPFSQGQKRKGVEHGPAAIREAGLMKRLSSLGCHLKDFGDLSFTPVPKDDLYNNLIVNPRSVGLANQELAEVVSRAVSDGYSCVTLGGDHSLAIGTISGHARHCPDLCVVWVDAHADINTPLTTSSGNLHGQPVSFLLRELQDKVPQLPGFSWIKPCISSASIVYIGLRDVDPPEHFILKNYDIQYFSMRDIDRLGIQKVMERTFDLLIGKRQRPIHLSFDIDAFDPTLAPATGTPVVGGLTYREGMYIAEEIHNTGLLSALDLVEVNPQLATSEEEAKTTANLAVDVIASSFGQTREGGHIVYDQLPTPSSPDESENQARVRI
The experiment in a line: in vitro enzyme assay to detect the production of urea directly proportional to the activity of Arginase II. Details: scale not given: in the data most compounds retested in dose-response had high values. The experiment is classed as functional.

Experiment [7] concerns the target T3, Proteasome subunit beta (Trypanosoma cruzi) (UniProt O96673).
T3 sequence (whole entry): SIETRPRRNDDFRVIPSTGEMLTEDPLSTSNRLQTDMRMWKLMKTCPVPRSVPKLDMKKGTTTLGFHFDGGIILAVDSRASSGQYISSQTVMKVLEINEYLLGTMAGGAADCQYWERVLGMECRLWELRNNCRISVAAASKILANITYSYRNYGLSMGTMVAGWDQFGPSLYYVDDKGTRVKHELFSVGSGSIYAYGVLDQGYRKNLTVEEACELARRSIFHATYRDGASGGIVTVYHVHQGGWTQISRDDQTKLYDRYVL
In words: Trypanosoma cruzi proteasome chymotrypsin-like activity (TcProtChymo) assay. The experiment is classed as functional. Details: scale not given: in the data most compounds retested in dose-response had high values. The conditions noted are these: 9.37 µM.

The species entered for experiment [8] is Homo sapiens. In words: To identify inhibition of the IFN signalling (Jak-Stat) pathway via expression of an eGFP reporter gene under the control of an IFN-stimulated response element (ISRE) containing MxA promoter. The experiment is classed as functional. Details: scale not given: direction of the effect not stated beside the values. Particulars: 30 µM.

For experiment [9], the target named is T4, Tyrosyl-tRNA synthetase, putative (Trypanosoma cruzi (strain CL Brener)) (UniProt Q4DSP6).
T4 sequence (whole entry): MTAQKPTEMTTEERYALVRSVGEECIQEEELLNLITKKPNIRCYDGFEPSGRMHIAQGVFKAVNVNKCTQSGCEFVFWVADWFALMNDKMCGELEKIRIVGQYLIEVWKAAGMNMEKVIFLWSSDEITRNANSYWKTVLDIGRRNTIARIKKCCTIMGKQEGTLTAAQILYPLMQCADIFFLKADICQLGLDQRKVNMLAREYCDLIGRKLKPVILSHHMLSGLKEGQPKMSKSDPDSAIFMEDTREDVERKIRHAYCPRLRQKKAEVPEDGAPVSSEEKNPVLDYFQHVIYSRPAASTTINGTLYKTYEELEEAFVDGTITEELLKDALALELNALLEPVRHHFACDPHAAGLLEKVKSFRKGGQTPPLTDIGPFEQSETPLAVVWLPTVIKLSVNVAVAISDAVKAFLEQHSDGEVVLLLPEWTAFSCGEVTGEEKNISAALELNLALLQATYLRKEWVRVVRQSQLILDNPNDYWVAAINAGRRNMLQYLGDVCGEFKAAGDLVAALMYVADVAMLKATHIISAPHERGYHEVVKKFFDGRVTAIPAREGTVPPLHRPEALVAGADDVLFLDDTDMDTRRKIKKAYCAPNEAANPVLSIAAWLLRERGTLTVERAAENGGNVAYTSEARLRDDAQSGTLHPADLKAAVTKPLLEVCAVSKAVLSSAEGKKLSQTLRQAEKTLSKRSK
In words: Trypanosoma cruzi tyrosyl tRNA synthetase (TcYRS) _High Tyrosine SOP. The conditions noted are these: 30 µM. The experiment is classed as functional. Details: scale not given: in the data most compounds retested in dose-response had high values.

For experiment [10], the target named is T4, Tyrosyl-tRNA synthetase, putative (Trypanosoma cruzi (strain CL Brener)). The experiment in a line: Trypanosoma cruzi tyrosyl tRNA synthetase (TcYRS) SOP. The class given is functional. Details: scale not given: direction of the effect not stated beside the values. The conditions noted are these: 30 µM.
Experiment [11] concerns the target Chromo domain-containing protein 1 (Saccharomyces cerevisiae (strain ATCC 204508 / S288c) (Baker's yeast)) (UniProt P32657). The experiment in a line: ScCHD-1 Enzyme Inhibition Assay. The experiment is classed as functional. Details: scale not given: in the data most compounds retested in dose-response had high values. The conditions noted are these: 30 µM.
For experiment [12], the target named is T5, Methionyl-tRNA synthetase, putative (Leishmania donovani (strain BPK282A1)) (UniProt E9BF75).
T5 sequence (whole entry): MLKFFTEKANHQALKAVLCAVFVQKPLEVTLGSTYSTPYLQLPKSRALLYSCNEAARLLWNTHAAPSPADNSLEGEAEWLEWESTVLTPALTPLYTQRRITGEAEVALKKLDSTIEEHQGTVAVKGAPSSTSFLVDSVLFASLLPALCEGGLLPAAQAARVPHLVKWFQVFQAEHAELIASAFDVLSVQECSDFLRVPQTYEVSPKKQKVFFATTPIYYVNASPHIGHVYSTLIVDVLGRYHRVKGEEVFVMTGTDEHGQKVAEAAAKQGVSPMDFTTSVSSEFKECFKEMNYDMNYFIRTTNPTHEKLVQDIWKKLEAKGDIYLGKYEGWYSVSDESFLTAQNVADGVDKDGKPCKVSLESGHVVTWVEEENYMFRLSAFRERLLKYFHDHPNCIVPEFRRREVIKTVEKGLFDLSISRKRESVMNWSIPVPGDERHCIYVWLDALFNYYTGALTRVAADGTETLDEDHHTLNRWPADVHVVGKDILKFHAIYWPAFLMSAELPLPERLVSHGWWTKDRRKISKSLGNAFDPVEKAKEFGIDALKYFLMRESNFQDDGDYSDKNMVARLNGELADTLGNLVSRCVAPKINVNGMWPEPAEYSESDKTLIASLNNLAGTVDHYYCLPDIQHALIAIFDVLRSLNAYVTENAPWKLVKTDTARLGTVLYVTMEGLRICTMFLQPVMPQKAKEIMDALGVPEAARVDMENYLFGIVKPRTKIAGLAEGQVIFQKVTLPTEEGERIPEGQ
The experiment in a line: Leishmania donovani Methionine tRNA synthetase (LdMetRS):v7. Dose response assay. Details: conc 80 nM, time 150 minutes. The experiment is classed as functional.

The structures appear in SMILES notation. For part of these data: Results with a measured potency or affinity are listed apart. Bounds are passed on as bounds.

Sequence of Chromo domain-containing protein 1 (Saccharomyces cerevisiae (strain ATCC 204508 / S288c) (Baker's yeast)) (P32657 whole entry, the tested form may be a part): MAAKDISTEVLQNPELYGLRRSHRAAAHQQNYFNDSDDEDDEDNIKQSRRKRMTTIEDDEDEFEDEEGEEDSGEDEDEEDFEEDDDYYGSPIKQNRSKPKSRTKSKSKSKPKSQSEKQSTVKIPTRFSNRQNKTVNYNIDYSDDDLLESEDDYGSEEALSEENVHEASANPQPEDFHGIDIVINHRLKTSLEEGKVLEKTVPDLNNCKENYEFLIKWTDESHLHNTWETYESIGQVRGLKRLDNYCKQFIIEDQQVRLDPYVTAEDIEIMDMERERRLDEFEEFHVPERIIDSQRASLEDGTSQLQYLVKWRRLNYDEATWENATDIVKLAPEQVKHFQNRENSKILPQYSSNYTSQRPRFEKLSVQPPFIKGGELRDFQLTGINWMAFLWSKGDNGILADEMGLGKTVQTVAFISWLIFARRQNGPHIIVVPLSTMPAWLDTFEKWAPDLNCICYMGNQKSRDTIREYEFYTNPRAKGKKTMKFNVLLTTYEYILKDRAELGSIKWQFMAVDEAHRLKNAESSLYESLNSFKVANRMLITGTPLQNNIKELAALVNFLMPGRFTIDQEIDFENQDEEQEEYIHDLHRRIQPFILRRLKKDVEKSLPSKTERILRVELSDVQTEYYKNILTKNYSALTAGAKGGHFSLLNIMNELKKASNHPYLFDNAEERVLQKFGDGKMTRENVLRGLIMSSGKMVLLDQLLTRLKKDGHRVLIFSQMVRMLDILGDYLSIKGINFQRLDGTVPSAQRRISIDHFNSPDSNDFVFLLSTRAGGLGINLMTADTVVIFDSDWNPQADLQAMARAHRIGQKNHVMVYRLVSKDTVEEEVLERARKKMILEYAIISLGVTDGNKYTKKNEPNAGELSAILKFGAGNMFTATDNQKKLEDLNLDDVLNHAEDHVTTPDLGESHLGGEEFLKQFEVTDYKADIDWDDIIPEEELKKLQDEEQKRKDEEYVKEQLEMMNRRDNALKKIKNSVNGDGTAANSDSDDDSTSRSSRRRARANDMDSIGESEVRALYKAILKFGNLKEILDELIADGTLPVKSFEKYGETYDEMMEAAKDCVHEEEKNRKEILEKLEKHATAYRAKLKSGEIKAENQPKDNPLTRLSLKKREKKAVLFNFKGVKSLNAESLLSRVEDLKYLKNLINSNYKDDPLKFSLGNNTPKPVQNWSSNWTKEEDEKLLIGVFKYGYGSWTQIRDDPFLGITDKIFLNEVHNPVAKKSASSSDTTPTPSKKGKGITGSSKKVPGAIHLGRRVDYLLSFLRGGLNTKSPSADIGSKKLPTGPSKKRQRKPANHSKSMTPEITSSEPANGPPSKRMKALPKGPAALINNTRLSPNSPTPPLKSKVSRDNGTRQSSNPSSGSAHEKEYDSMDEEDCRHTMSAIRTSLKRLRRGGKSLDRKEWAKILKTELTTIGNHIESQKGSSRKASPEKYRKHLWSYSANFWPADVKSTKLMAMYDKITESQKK
Sequence of Protein translocase subunit SecA (Escherichia coli (strain K12)) (P10408 whole entry): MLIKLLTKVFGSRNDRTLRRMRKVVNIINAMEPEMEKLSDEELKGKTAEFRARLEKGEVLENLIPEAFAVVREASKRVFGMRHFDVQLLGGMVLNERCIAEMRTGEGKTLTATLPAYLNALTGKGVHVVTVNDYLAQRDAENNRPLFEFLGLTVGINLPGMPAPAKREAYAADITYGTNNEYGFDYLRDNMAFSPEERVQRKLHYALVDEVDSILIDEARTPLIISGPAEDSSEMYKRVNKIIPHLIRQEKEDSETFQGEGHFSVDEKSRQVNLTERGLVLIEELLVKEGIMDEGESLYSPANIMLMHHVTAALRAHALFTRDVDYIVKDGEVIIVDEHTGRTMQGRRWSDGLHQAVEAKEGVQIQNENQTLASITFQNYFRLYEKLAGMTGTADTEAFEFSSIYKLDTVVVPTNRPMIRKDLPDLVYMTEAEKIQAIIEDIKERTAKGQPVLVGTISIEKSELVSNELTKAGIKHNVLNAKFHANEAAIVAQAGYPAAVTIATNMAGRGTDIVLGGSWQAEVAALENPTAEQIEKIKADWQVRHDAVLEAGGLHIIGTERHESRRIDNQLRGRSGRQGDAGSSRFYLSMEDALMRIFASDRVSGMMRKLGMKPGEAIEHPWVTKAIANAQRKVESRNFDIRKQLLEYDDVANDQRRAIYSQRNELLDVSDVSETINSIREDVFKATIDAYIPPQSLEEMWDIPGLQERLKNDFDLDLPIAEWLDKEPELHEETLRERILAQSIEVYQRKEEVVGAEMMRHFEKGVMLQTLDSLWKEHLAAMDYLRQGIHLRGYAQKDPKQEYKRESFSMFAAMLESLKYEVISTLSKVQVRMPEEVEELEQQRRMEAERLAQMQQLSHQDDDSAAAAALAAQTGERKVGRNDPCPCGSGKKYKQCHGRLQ
Sequence of Sialic acid-binding Ig-like lectin 9 (Homo sapiens) (Q9Y336 whole entry): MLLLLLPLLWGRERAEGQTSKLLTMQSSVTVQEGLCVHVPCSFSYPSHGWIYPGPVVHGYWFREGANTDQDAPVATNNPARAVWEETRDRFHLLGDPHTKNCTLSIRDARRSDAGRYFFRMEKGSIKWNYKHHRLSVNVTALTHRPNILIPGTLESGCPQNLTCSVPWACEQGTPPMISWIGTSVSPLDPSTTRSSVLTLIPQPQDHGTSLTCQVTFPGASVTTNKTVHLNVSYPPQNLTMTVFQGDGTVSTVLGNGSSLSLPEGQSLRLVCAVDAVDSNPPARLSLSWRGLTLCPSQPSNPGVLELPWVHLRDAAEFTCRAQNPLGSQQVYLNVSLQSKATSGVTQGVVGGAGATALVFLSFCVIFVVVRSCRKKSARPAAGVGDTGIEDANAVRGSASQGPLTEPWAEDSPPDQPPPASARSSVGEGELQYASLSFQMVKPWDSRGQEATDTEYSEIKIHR

For `COc1c(CNC2CCc3c(Cl)cccc32)c(C)nn1C` (stereo not drawn), the Percent Effect in experiment [1] is -3.04%; in experiment [2], 8%; in [3], -13.3%; in [4], 15.4%; in experiment [5] it was 7.89%; in [6] (30 µM), 1.62%. Besides, the Percent Effect in experiment [6] (33.3 µM) came out at 14.1%; in experiment [7] it was 16.2%; in experiment [8], 53.8%; in experiment [9], 4.92%; in [10] it was 16.1%; in experiment [11], 108%.

In the case of `Cc1nnc(NCC2(c3ccc(Cl)cc3Cl)CCOCC2)c(C#N)c1C`, the PXC50 in experiment [12] (MAX_EFFECT 33.25415677) and in experiment [12] (MAX_EFFECT 41.72535211) was below 4 each time. Also, the Percent Effect in experiment [1] is -4%; in experiment [2], 0%; in experiment [3], -11.6%; in [4] it was 42.2%; in [5] it was 12.2%; in [6] (33.3 µM), 1.91%. The Percent Effect was 8.97% in experiment [7]; 10.4% in [8]; 5.82% in experiment [9]; 2.44% in experiment [10]; -12.2% in experiment [11].

Consider `Cc1cc(CNC(=O)N2CCN(c3ccccc3)CC2)no1`, for which the Percent Effect in experiment [1] is -3.75%; in experiment [2], 5.41%; in experiment [3], 2.37%; in experiment [4], 0.348%; in experiment [5], 0%; in experiment [6] (30 µM) it was 3.78%. The Percent Effect is 4.17% in [6] (33.3 µM); 10.6% in experiment [7]; -2.92% in experiment [8]; 9.9% in experiment [9]; 3.66% in experiment [10]; -1.36% in [11].

As for `c1ccc(COC2CCN(c3cncc(-n4cccn4)n3)CC2)cc1`, the PXC50 in experiment [12] (MAX_EFFECT 8.551068884) and in experiment [12] (MAX_EFFECT 14.26056338) was below 4 each time. In addition, the Percent Effect in experiment [1] is -2.59%; in [2], 5.41%; in experiment [3], -5.76%; in experiment [4], -7.06%; in experiment [5], 4.3%; in experiment [6] (33.3 µM), 2.08%. In addition, the Percent Effect is 19.2% in [7]; 14.3% in experiment [8]; 8.91% in [9]; 13.4% in experiment [10]; -2.69% in experiment [11].

Turning to `c1ccc(C2CCN(c3cncc(-n4cccn4)n3)CC2)cc1`, the PXC50 in experiment [12] (MAX_EFFECT 19.47743468) and in experiment [12] (MAX_EFFECT 35.38732394) was below 4 throughout. In addition, the Percent Effect in experiment [1] was -1.56%; in [2], 8.11%; in experiment [3], 3.62%; in [4] it was 3.88%; in experiment [5] it was 1.17%; in [6] (33.3 µM) it was 5.42%. The Percent Effect in experiment [7] is 14.1%; in [8], 10%; in experiment [9], 9.9%; in experiment [10], 18.3%; in experiment [11] it was -4.19%.
